From PubChem
Most compounds without a hit are left out; they make up all but 1.9% or so of the library.
Autofluor Jurkat: counter-screen for VLA-4 integrin: compound autofluorescence in Jurkat cells | flow cytometry; hits give high values; 1 = vehicle-only cell background | fluorescence ratio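 (tested at 10 µM compound in the well)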 | 24,000 compounds, 0.61% hits | AID 576;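 active = fluorescence ratio above 2.44, which is 1 plus 3 SD of all ratios; inconclusive = signal too bright to measure linearly, ratio around 10 or more; inactive = fluorescence ratio below 2.44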;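 note: green fluorescence of cells measured with 488 nm excitation and 530 nm emission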
FPR binder: human FPR ligand, with FPRL1 counter-screen. FPR-expressing cells, fluorescent ligand binding, flow cytometry. inhibition, % (concentration not given with the values). 24,000 compounds, 0.74% hits. AID 440
FPRL1 binder: ligands of human FPRL1, also counter-screen for FPR ligands; P25090; FPRL1-expressing cells, fluorescent ligand binding inhibition, flow cytometry; inhibition, % (test concentration not listed); 24,000 compounds, 0.3% hits
Target sequence (P25090 whole entry, looked up): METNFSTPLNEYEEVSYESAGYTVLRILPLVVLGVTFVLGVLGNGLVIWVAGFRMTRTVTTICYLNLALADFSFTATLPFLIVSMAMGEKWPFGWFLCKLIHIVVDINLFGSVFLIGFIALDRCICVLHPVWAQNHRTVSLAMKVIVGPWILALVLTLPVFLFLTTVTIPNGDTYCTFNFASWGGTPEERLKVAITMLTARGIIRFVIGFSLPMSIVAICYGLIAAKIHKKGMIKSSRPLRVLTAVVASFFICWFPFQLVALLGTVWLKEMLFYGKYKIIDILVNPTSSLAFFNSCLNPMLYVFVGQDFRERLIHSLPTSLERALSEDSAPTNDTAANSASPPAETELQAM
Proteasome disasm: blocks ATP-dependent breakdown of the yeast 26S proteasome; anti-FLAG beads, GFP-proteasome disassembly, flow cytometry; inhibition of disassembly, % (test concentration not listed); 24,000 compounds, 0.2% hits;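 active = inhibition of disassembly above about 33%, limit read from the data; inconclusive = likely self-fluorescent, control bead median signal at least 40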;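 note: higher percent means more bead fluorescence retained so stronger block of disassembly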
VLA-4 antagonist: inhibitors of LDV-FITC ligand binding to Mn2+-activated human VLA-4 integrin; P13612; Jurkat cells, LDV-FITC binding with Mn2+, flow cytometry; 100% = Mn2+-driven binding gain fully reversed; inhibition, % at 10 µM (by protocol); 24,000 compounds, 0.2% hits; AID 529;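 active = inhibition above 50%; inconclusive = compound itself fluorescent, judged against control cell fluorescence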
VLA-4 agonist: allosterically activates the human VLA-4 integrin; 24,000 tested, under 10 active; P13612; AID 528; activation, % at 10 µM (by protocol); Jurkat cells, LDV-FITC binding, flow cytometry;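 active = fluorescent ligand binding to cells raised by more than 40% of the manganese-induced maximum; inconclusive = compound's own fluorescence above 85% of the ligand control signal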
A number is an active result. Cut-off read from the data, not from the text of the source, unless noted: active = inhibition above about 30%; inconclusive = no clear call, values can overlap the other calls; inactive = below that.

Results for COc1ccc2oc(=O)c(NC(=O)C3CCCCC3)cc2c1 ?
Autofluor Jurkat: inactive; FPR binder: inactive; FPRL1 binder: inactive; Proteasome disasm: inactive; VLA-4 antagonist: inactive; VLA-4 agonist: inactive

Results for Cc1nnc(SCc2cnc(-c3ccccc3)o2)[nH]c1=O ?
Autofluor Jurkat: inactive; FPR binder: 63; FPRL1 binder: 52; Proteasome disasm: inactive; VLA-4 antagonist: inactive; VLA-4 agonist: inactive

What do the screens show for `CCOc1cc2[nH]c(=O)n(CCCCCC(=O)NCc3ccco3)c(=O)c2cc1OCC`?
Autofluor Jurkat: inactive; VLA-4 antagonist: 52.0; VLA-4 agonist: inactive

What do the screens show for `Cc1nc(C)c(C(=O)C2=C(O)C(=O)N(CCCn3ccnc3)C2c2ccc(Cl)cc2)s1` (centres undefined)?
FPR binder: 38; FPRL1 binder: inactive

How did COc1ccccc1NC(=O)CSc1nnc(Cn2c(=O)sc3ccccc32)n1C do in these assays?
Autofluor Jurkat: inactive; FPR binder: inactive; FPRL1 binder: inactive; Proteasome disasm: inactive; VLA-4 antagonist: inconclusive; VLA-4 agonist: inconclusive

What do the screens show for `CCOc1ccc(C2N(c3ccc(OC)cc3)C(=O)C3CCCN32)cc1OC` (centres undefined)?
Autofluor Jurkat: inactive; FPR binder: inactive; FPRL1 binder: inactive; Proteasome disasm: inactive; VLA-4 antagonist: inactive; VLA-4 agonist: inactive

What do the screens show for `CCNc1c2c3c(cccc3n(C)c1=O)C(=O)c1ccccc1-2`?
Autofluor Jurkat: 9.8; FPR binder: inconclusive; FPRL1 binder: inconclusive; Proteasome disasm: 59; VLA-4 antagonist: inconclusive; VLA-4 agonist: inconclusive

Results for Cc1ccc(CNC(=O)CN2C(=O)COc3ccc(C)cc32)cc1 ?
Autofluor Jurkat: inactive; FPR binder: inactive; FPRL1 binder: inactive; Proteasome disasm: inactive; VLA-4 antagonist: inactive; VLA-4 agonist: inactive

Results for COc1ccc(Cl)cc1-c1nc(-c2ccc(Br)o2)no1 ?
Autofluor Jurkat: inactive; FPR binder: inactive; FPRL1 binder: inactive; Proteasome disasm: inactive; VLA-4 antagonist: inactive; VLA-4 agonist: inactive
